Records with an inconclusive call do not appear. Unmarked numbers belong to inactive results. Activity calls are given as the source filed them. Calls come from the whole dose curve.
Potency is the fitted concentration of half-maximal effect.

Cytochrome P450 1A2 (Homo sapiens), sequence (P05177 whole entry, looked up): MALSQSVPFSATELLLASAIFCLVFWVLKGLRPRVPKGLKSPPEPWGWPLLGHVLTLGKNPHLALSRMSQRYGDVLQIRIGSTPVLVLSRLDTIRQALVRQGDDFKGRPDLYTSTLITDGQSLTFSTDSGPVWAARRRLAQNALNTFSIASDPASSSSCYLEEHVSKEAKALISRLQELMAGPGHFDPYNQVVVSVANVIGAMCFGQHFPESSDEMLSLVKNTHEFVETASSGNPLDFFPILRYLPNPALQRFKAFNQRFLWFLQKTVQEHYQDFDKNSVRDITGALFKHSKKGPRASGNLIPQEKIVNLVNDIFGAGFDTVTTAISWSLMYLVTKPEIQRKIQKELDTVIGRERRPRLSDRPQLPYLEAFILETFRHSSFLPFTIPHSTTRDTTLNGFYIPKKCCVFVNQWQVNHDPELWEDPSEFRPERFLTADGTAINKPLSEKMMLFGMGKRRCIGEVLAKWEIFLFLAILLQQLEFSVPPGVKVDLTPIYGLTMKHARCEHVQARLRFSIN

This experiment addresses Cytochrome P450 1A2 (Homo sapiens) (UniProt P05177). The experiment in a line: p450-cyp1a2 (AID 410).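 For activity change, negative = inhibition: -100% = full effect of reference inhibitor.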 Conditions: recombinant CYP1A2, luciferin-ME demethylation, luminescence; series mostly up to 57 µM. As for the experimental part: The P450 gene superfamily is involved in metabolism and the clearance of xenobiotics. This assay used human CYP1A2 to measure the demethylation of luciferin 6' methyl ether (Luciferin-ME; Promega-Glo) to luciferin. The luciferin is then measured by luminescence after the addition of a luciferase detection regeant. Luciferin-ME concentration in the assay was equal to its Km for CYP1A2.
NCGC Assay Protocol Summary:
Two uL of enzyme and substrate mix (final concentrations: 20nM CYP1A2, 100uM Luciferin-ME, 100mM KPO4) were dispensed into a white, solid bottom 1536-well microtiter plate. 23nL of compound was transferred by a pin tool. The plate was incubated at room temperature for 10 min. Two uL of an NADPH regeneration solution (Promega supplied reagent) was dispensed and the reaction was allowed to continue for 60 min at room temperature. Then the reaction was stopped by reconstituted detection reagent. After another 20 min of incubation the plate was read on the ViewLux (Perkin Elmer) at 60 sec exposure and 2x2 binning. This protocol was carried out with Promega-Glo reagents and further information can be found at http://www.promega.com/tbs/tb325/tb325.pdf. Data were normalized to the to AC100 inhibition (57 uM furafylline).
Turning to `CC(C)c1cccc2nc3c(c([Si](C)(C)C)c12)Cn1c-3cccc1=O`, the Potency is 15.8 µM (active).
On the same count and under the same terms, in the case of `CC1=C(C(=O)OCc2ccccc2)C(c2ccc(Cl)cc2)NC(=O)N1CCCCCC(=O)O` (stereo not given) it was 25.1 µM (active); in that of `CC(C)C[C@@H](CC(=O)N[C@@H](CCCN)CC(=O)N[C@@H]1CCNC[C@H]1C(=O)N[C@H](CC(=O)N[C@@H](CCC(=O)O)CC(=O)O)Cc1c[nH]c2ccccc12)NC(=O)[C@@H]1CNCC[C@H]1N`, “inactive”.
Consider `C/C(=C\CNc1ncnc2c1ncn2[C@@H]1O[C@@H](CO)[C@@H](O)[C@H]1O)CO`, for which the Potency result is “inactive”.
Take `COC(=O)[C@H]1C[C@@H]1[C@H](NC(=O)c1ccccc1)c1ccccc1`: the Potency is 15.8 µM (active).
For `CCCCCCCCCCCCCCCCCCOC[C@@H](COP(=O)([O-])OCC[N+](C)(C)C)OC`, the Potency entry is “inactive”.
Same read-out and setting: as for `COC(=O)[C@H](C)[C@H]1C[C@]1(C)[C@H](NC(=O)OCc1ccccc1)c1ccccc1`, the figure is 15.8 µM (active); as for `Nc1ccccc1C#Cc1ccccc1`, 0.501 µM (active); as for `COC(=O)[C@@]1(Cc2ccc(F)cc2)[C@H]2c3cc(C(=O)N(C)C)n(Cc4ccc(C(F)(F)F)nc4)c3C[C@H]2CN1C(=O)c1ccccc1`, “inactive”.
On the same count and under the same terms, as for `CC(C)C[C@@H](CC(=O)N[C@H](CC(=O)N[C@@H]1CCNC[C@H]1C(=O)N[C@H](CC(=O)N[C@@H](CCC(=O)O)CC(=O)O)Cc1c[nH]c2ccccc12)C(C)C)NC(=O)[C@@H]1CNCC[C@H]1N`, the entry is “inactive”; as for `COC(=O)[C@@]1(Cc2ccccc2)[C@H]2c3cc(C(=O)N4CCCC4)n(CC4CC4)c3C[C@H]2CN1C(=O)c1ccccc1`, “inactive”; as for `COC(=O)C1(CC(C)C)C=C2C(=C(c3ccccc3)C(=O)C2C)CN1` (stereo not given), 15.8 µM (active).
On the same count and under the same terms, in the case of `CC(C)[C@@H](CC(=O)N[C@@H]1CCCC[C@H]1C(=O)N[C@H](CC(=O)N[C@@H](CCC(=O)O)CC(=O)O)Cc1c[nH]c2ccccc12)NC(=O)C[C@H](CO)NC(=O)[C@@H]1CCCC[C@H]1N` it was “inactive”.
For `COC(=O)[C@@]1(Cc2ccccc2)[C@H]2c3cc(C(=O)N4CCCC4)n(Cc4ccsc4Br)c3C[C@H]2CN1C(=O)c1ccccc1`, the Potency result was “inactive”.
Same read-out and setting: as for `CCCC/C=C/C(NC(=O)Oc1cccc(C(F)(F)F)c1)c1ccccc1` (stereo not given), the figure is 2.51 µM (active); as for `COc1cc(/C=C\C(=O)N2CCC=CC2=O)cc(OC)c1OC`, 0.2 µM (active).
For `O=C(Cc1ccccc1I)Nc1ccccc1`, the Potency was 12.6 µM (active).
Consider `CC(=O)O[C@]12CC[N@+]3(C)CCCC[C@@H]3[C-]1Nc1ccccc12`, for which the activity change, negative = inhibition was -11% [at 11.4 µM].
As for `C[C@@H](C(=O)Nc1ccc2ccccc2c1)[C@H]1C[C@]1(C)[C@H](NP(=O)(c1ccccc1)c1ccccc1)c1ccccc1`, the Potency is 10 µM (active).
Same read-out and setting: as for `COC(=O)[C@@]1(Cc2ccc(F)cc2)[C@H]2c3cc(C(=O)N4CCCC4)n(Cc4ccc(C)o4)c3C[C@H]2CN1C(=O)c1ccccc1`, the figure is 10 µM (active); as for `CCCC[C@@H]1C[C@H]1C(NC(=O)c1ccccc1)c1ccc(Cl)cc1` (stereo not given in full), 1 µM (active); as for `COc1ccc2c(c1)[C@]1(C)CCC[C@](C)(CO)[C@@H]1CC2`, 15.8 µM (active).
The same measure, in the same setting: as for `C/C(=C\C1CCCCC1)C(NC(=O)c1ccc(C(F)(F)F)cc1)c1ccc(-c2ccccc2)cc1` (stereo not given), the entry is “inactive”.
For the compound `CC(C)OC(=O)c1cc2c(OC[C@@H](O)CNC(C)(C)C)cccc2[nH]1`, the Potency was 31.6 µM (active).
On to `COC(=O)[C@H]1C[C@@H]1[C@H](NC(=O)OCc1ccccc1)c1ccccc1`, for which the Potency was 0.126 µM (active).
Take `Cc1cc(CNC(=O)[C@H]2C[C@@H]2[C@H](NP(=O)(c2ccccc2)c2ccccc2)c2ccccc2)nn1C`: the Potency entry was “inactive”.
Turning to `O[Si@](CCCN1CCCCC1)(c1ccc(F)cc1)C1CCCCC1`, the Potency entry was “inactive”.
The same measure, in the same setting: as for `COc1ccc2c(=O)cc(-c3ccccc3)oc2c1O`, the figure is 0.0158 µM (active).
Take `COC(=O)c1ccc(C#CC(NP(=O)(c2ccccc2)c2ccccc2)c2ccccc2)cc1` (stereo not given): the Potency was 20 µM (active).
Still for that read-out and setting: as for `COC(=O)[C@@]1(Cc2ccccc2)[C@H]2c3cc(C(=O)N4CCCC4)n(Cc4ccc(S(C)(=O)=O)cc4)c3C[C@H]2CN1C(=O)c1ccccc1`, the entry is “inactive”.
The same measure, in the same setting: in the case of `COC(=O)[C@@]1(Cc2ccc(F)cc2)[C@H]2c3cc(C(=O)N(C)C)n(Cc4ccc(Cl)c(C(F)(F)F)c4)c3C[C@H]2CN1C(=O)c1ccccc1` it was 15.8 µM (active).
On the same count and under the same terms, as for `COc1ccc(-c2coc3ccc(O[C@@H]4O[C@@H](COC(C)=O)[C@@H](OC(C)=O)[C@@H](OC(C)=O)[C@H]4OC(C)=O)cc3c2=O)cc1`, the entry is “inactive”; as for `Cc1cc(C(=O)N[C@H](c2ccccc2)[C@@]2(C)C[C@@H]2[C@@H](C)C(=O)Nc2ccc3ccccc3c2)n(C)n1`, 20 µM (active).
As to `C[C@@]12CCC(=O)C=C1CC[C@@H]1[C@@H]2[C@H](O)C[C@]2(C)[C@@H]1CC[C@]2(O)C(=O)COC(=O)CCC(=O)O`, the Potency result was “inactive”.
The same measure, in the same setting: in the case of `COC(=O)[C@@]1(Cc2ccc(F)cc2)[C@H]2c3cc(C(=O)N(C)C)n(Cc4ccc(C)o4)c3C[C@H]2CN1C(=O)c1ccccc1` it was “inactive”.
Same read-out and setting: as for `CC[C@H]1C2=C3C(CC[C@H]4C(OCc5ccc(F)cc5C(F)(F)F)OC[C@](C)([C@@H]34)N(C(=O)OC(C)(C)C)C2)C2COC(=O)OCC21` (stereo not given in full), the entry is “inactive”.
Consider `COC(=O)[C@@]1(Cc2ccc(F)cc2)[C@H]2c3cc(C(=O)N4CCCC4)n(CCc4ccc(O)c(O)c4)c3C[C@H]2CN1C(=O)c1ccccc1`, for which the Potency is 20 µM (active).
As to `CC(C)C[C@@H](CC(=O)N[C@@H](CCCN)CC(=O)N[C@@H]1CCCC[C@H]1C(=O)N[C@H](CC(=O)N[C@@H](CCC(=O)O)CC(=O)O)Cc1c[nH]c2ccccc12)NC(=O)[C@@H]1CNCC[C@H]1N`, the Potency result was “inactive”.
With `C[C@@H](C(=O)Nc1ccc2ccccc2c1)[C@H]1C[C@]1(C)[C@H](NC(=O)c1cnccn1)c1ccccc1`, the Potency was 25.1 µM (active).
Same read-out and setting: in the case of `CC(C)C[C@@H](CC(=O)N[C@@H](CCC(=O)O)CC(=O)O)NC(=O)[C@@H]1CNCC[C@H]1NC(=O)C[C@@H](NC(=O)C[C@H](Cc1ccccc1)NC(=O)[C@@H]1CNCC[C@H]1N)C(C)C` it was 31.6 µM (active).

Values taken from PubChem BioAssay (NCATS).
